Compound activity (PubChem)
The list is not random: actives were taken first. Their share in the collection is about 8.1%.
Shh pathway inh: blocks Sonic Hedgehog signaling; AID 2313; 22,000 tested, 2.1% active; Shh-LIGHT2 Gli-luciferase reporter, 30 h; inhibition, % (concentration not given with the values);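 active = mean inhibition across valid replicates above about 65%, limit read from the data; inconclusive = mean under the limit, yet half or more replicates past it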;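 note: pathway switched on by Shh-conditioned medium diluted 1 in 25 in low serum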
MITF inhib: inhibitors of MITF | TRPM1 promoter luciferase, luminescence, 24 h | inhibition, % (concentration not given with the values) | 37,000 tested, 0.28% active | AID 2240; in the data active = inhibition above about 85%; inconclusive = no clear call, values can overlap the other calls; inactive = below about 68%;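 note: human melanocyte line stably carrying TRPM1 promoter luciferase reporter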
NOMO-1 viab: STK33 inhibitor candidate reducing NOMO-1 cell viability; NOMO-1 AML viability, CellTiter-Glo luminescence, 72 h; AID 2330; inhibition, % (test concentration not listed); 37,000 tested, 7.5% active; in the data active = inhibition above about 80%; inconclusive = no clear call, values can overlap the other calls
A number is an active result; 0 = inactive; ? = inconclusive; - = no result given; ! = not active in a repeat.

SMILES	Shh pathway inh	MITF inhib	NOMO-1 viab
COC1=CC(C)c2c(c(OC)c3occ(C)c3c2C)C1=O (centres undefined)	0	0	0
Cc1noc(C)c1NC(=O)Nc1ccc2c(c1)CC(=O)N([C@H](C)CO)C[C@H](C)[C@H](CN(C)Cc1ccc(C(=O)Nc3ccccc3N)cc1)O2	-	0	136.7
CC1(CC(=O)O)CCC2(O1)C(CO)=CCC1C(C)(C)C(O)CCC12C (centres undefined)	0	-	-
C[C@@H]1CN([C@H](C)CO)C(=O)c2cc(NC(=O)Nc3ccc(C(F)(F)F)cc3)ccc2O[C@H]1CN(C)Cc1ccc2c(c1)OCO2	0	0	0
Clc1ccc(Sc2ccc(-c3ccccn3)s2)cc1	0	0	0
COC(=O)C1c2c(oc3cc(CO)cc(O)c3c2=O)C=CC1O (centres undefined)	0	0	107.3
C[C@@H]1CN([C@@H](C)CO)C(=O)Cc2cc(NS(=O)(=O)c3ccc(Cl)cc3)ccc2O[C@@H]1CN(C)Cc1ccccc1	0	0	?
N#Cc1c(SCC(=O)Nc2c(Cl)cccc2Cl)nc2c(c1-c1cccnc1)CCC2	-	0	0
CCN1/C(=C/C2=CC(=O)CC(C)(C)C2)Sc2ccccc21	81.6	0	113.2
Cc1ccc(C(=O)CCNc2ccc3c(c2)oc2ccccc23)o1	-	0	0
COc1cc(=O)oc(C(C)C(C)O)c1CO (centres undefined)	0	0	0
C[C@@H]1CN([C@@H](C)CO)C(=O)Cc2cc(NC(=O)Cc3ccccc3)ccc2O[C@@H]1CN(C)C	0	0	0
O=C(Oc1cccc2ccccc12)c1ccccc1	0	0	0
CC(C)NC(=O)N(C)C[C@@H]1Oc2c(NC(=O)NC3CCCCC3)cccc2C(=O)N([C@H](C)CO)C[C@H]1C	0	0	0
C[C@H](CO)N1C[C@H](C)[C@H](CN(C)C(=O)NC2CCCCC2)Oc2ccc(NS(=O)(=O)c3cn(C)cn3)cc2C1=O	0	0	0
COc1ccc2c(c1)O[C@@H]1COc3cc4c(cc3[C@]1(O)C2=O)OCO4	0	0	0
Cc1cc2c(C(C)C)c(O)c(O)c(C=O)c2c(O)c1-c1c(C)cc2c(C(C)C)c(O)c(O)c(C=O)c2c1O	68!	0	111
COc1ccccc1CC(=O)Nc1ccc(-c2nc3ccccc3[nH]2)cc1	-	0	135
C[C@H](CO)N1C[C@H](C)[C@H](CN(C)C(=O)Nc2ccccc2)Oc2c(NC(=O)Nc3cccc4ccccc34)cccc2C1=O	0	0	0
C[C@@H]1CCCCO[C@@H](CN(C)S(=O)(=O)c2cccs2)[C@@H](C)CN([C@H](C)CO)C(=O)c2cc(NS(C)(=O)=O)ccc2O1	67	0	0
C=CS(=O)(=O)c1ccc(OC)c(N)c1	82.6	0	119.7
Cc1cccc(NC(=O)Cn2cnc3sc(-c4ccccc4)cc3c2=O)c1	-	0	0
CCn1c(Sc2ncnc3c2sc2nc(C)cc(C)c23)nnc1-c1cccs1	-	0	103.8
C=C1C(=O)O[C@@H]2/C=C(/C)[C@H](O)CC(=O)[C@](C)(O)C[C@@H](OC(=O)/C(C)=C/C)[C@@H]12	0	-	-
Cn1c(SCC(=O)Nc2cccc(C(F)(F)F)c2)nnc1-c1ccc(F)cc1	-	0	0
SMILES	Shh pathway inh	MITF inhib	NOMO-1 viab
C[C@@H]1CN([C@@H](C)CO)C(=O)c2cccc(NC(=O)Nc3ccc(C(F)(F)F)cc3)c2O[C@H]1CN(C)C(=O)Nc1ccc(F)cc1	0	0	116.9
COc1ccc(S(=O)(=O)N(C)C[C@@H]2Oc3ccc(NC(=O)C4CCCCC4)cc3C(=O)N([C@@H](C)CO)C[C@@H]2C)cc1	0	0	0
COc1ccc(CN(C)C[C@@H]2Oc3ccc(NC(=O)CCCCCC(=O)Nc4ccccc4N)cc3CC(=O)N([C@H](C)CO)C[C@@H]2C)cc1	-	0	124.2
C[C@@H]1CN([C@H](C)CO)C(=O)Cc2cc(NS(C)(=O)=O)ccc2O[C@@H]1CN(C)Cc1ccc(C(=O)Nc2ccccc2N)cc1	-	0	0
Cc1nc(SCC(=O)Nc2ccc(Oc3ccccc3)cc2)n[nH]1	-	0	0
C=C[C@](C)(CC/C=C(\C)CC[C@H](O)C(C)(C)O)O[C@@H]1O[C@H](CO)[C@@H](O)[C@H](O)[C@H]1O	0	0	0
